Experimental findings from PubChem BioAssay are described below.

The structures appear in SMILES notation. For part of these data: Results with a measured potency or affinity are listed apart. Activity calls are given as the source filed them.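 The calls were made as follows, unless noted: active = primary screen hit whose fluorescence ratio, in both repeats, exceeds the weak agonist control mean by 3 SD; inactive = the rest.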

Test [1] deals with TRPC4 beta (transient receptor potential cation channel C4), mouse. The experiment in a line: TRPC4 cation channel opening, retest – cell-based, Fluo4 calcium, HEK293 TRPC4beta/mu-opioid, duplicates, 10 µM, confirmation (AID 2426;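 active = fluorescence ratio normalized to control raised more than 50% in primary screen plus both repeat runs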). To be noted: Fluo4 calcium fluorescence, at 10 µM; stronger effect = higher value.
Test [2] relates to transient receptor potential cation channel C4 beta (TRPC4), mouse. The experiment in a line: TRPC4 cation channel opening, second retest – cell-based, second round, Fluo4, HEK293 TRPC4beta/mu-opioid, 1 µM, confirmation (AID 2461;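 active = primary screen active and over 50% activation in each of two duplicate runs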). To be noted: Fluo4 calcium fluorescence, at 1 µM; stronger effect = higher value.
Test [3] has as its system TRPC4 (transient receptor potential cation channel C4 beta), mouse. The experiment in a line: potentiation of DAMGO EC20 TRPC4 response – cell-based, second round, Fluo-4, HEK293 TRPC4beta/mu-opioid, 1 µM, confirmation (AID 2554). To be noted: DAMGO EC20, Fluo-4 calcium flux, at 1 µM; stronger effect = higher value.
Test [4] concerns TRPC4 beta (transient receptor potential cation channel C4), mouse. The experiment in a line: potentiation of DAMGO EC20 TRPC4 response – cell-based, Fluo-4, HEK293 TRPC4beta/mu-opioid, confirmation (AID 2555;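 active = primary screen hit whose calcium fluorescence ratio, in both repeats, exceeds the weak agonist control mean by 3 SD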). To be noted: DAMGO EC20, Fluo-4 calcium flux, at 10 µM; stronger effect = higher value. On the technique in general: Calcium assays in cells follow changes in intracellular calcium, usually with a dye or a luminescent sensor.

Test [5] deals with Short transient receptor potential channel 4 (Mus musculus) (UniProt Q9QUQ5). The experiment in a line: blockers of DAMGO-evoked TRPC4 calcium flux – cell-based, Fluo4, HEK293 TRPC4beta/mu-opioid, confirmation (AID 2636;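 active = calcium signal cut by more than 3 SD below the full-agonist control yet still positive, in both repeats and the earlier primary screen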). To be noted: at 10 µM; stronger effect = higher value.
For test [6] the target is unchanged. The experiment in a line: blockers of DAMGO-evoked TRPC4 calcium flux – cell-based, second round, Fluo4, HEK293 TRPC4beta/mu-opioid, 1 µM, confirmation (AID 2637;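 active = calcium signal ratio cut to more than 3 SD under the fully stimulated control mean yet still positive, in both repeats and the primary screen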;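 as to inhibition: percent of integrated ratio relative to wells lacking test compound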). To be noted: at 1 µM; stronger effect = higher value.
Test [7] has the same target. The experiment in a line: calcium entry via TRPC4 opening agents – cell-based, HEK293 TRPC4/mu-opioid, Fluo-4 calcium, dose response (AID 434937;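 active = primary screen activator hit with a dose response curve and TRPC4 channel activation at any tested dose; inactive = no activation, no dose response, or not a primary hit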). To be noted: HEK293 TRPC4 cells, Fluo-4 calcium fluorescence ratio; series mostly up to 20 µM.
Test [8] has the same target. The experiment in a line: potentiation of DAMGO-evoked TRPC4 calcium signal – cell-based, HEK293 TRPC4/mu-opioid, Fluo-4 calcium, EC20 DAMGO, dose response (AID 434941;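 active = earlier screen potentiator hit that boosts the TRPC4 ion channel at some dose, with a dose response; inactive = no potentiation, no dose response, or not a prior hit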;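 also: calcium entry triggered by an EC20 dose of DAMGO at the co-expressed mu-opioid receptor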). To be noted: HEK293 TRPC4/mu-opioid cells, Fluo-4 calcium fluorescence; series mostly up to 20 µM.
Test [9] concerns the target Short transient receptor potential channel 6 (Mus musculus) (UniProt Q61143). The experiment in a line: TRPC6 blockade by TRPC4 inhibitor hits – cell-based, HEK293, membrane potential dye, duplicate, selectivity assay for TRPC4 inhibitor project, confirmation (AID 434948;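 active = active in primary screen and both duplicates, each dropping signal beyond three positive-control SD with fluorescence still positive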). To be noted: HEK293 TRPC6, membrane potential dye fluorescence, at 10 µM, stimulated with maximal-effect acetylcholine; stronger effect = higher value.

Test [10] shares this target. The experiment in a line: TRPC6 opening by TRPC4 activator hits – cell-based, HEK293, membrane potential dye, duplicate, selectivity assay for TRPC4 activator project, confirmation (AID 434950;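 active = membrane potential signal rise above negative control mean plus 3 SD in both duplicates, also active in the earlier TRPC4 screen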). To be noted: HEK293 TRPC6, membrane potential fluorescence, at 10 µM; activation: stronger effect = higher value; outcome: activation.
Test [11] shares this target. The experiment in a line: positive modulators of mouse TRPC6 channel – HEK293 cells, membrane potential dye, duplicate, selectivity assay for TRPC4 potentiator project, confirmation (AID 434952;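 active = compound raising the membrane signal above positive-control mean plus 3 SD in both repeats, and a primary screen hit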). To be noted: HEK293 TRPC6, membrane potential dye fluorescence, at 10 µM, maximal acetylcholine added after compound; stronger effect = higher value.
Test [12] has as its target Short transient receptor potential channel 4 (Mus musculus) (UniProt Q9QUQ5). The experiment in a line: calcium flux activators in TRPC4/5HT1a cells, counter-screen for TRPC4 activator project, cell-based, second counter screen, HEK293 TRPC4/5HT1a, Fluo-4 (AID 434977;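 active = calcium signal rise above buffer-control mean plus 5 SD in both duplicates, and also a hit in the primary screen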). To be noted: Fluo-4 calcium flux, at 10 µM; stronger effect = higher value.
Test [13] in a line: serotonin-gated TRPC4 signal block – cell-based, second counter screen, HEK293 TRPC4/5HT1a, Fluo-4, counter-screen for TRPC4 inhibitor project, confirmation (AID 434978;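 active = primary screen active whose calcium signal fell more than 3 SD beyond the full-serotonin control mean in both duplicate plates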;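 as to outcome: serotonin given first at submaximal then at maximal dose after compound preincubation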). To be noted: Fluo-4 calcium flux, at 10 µM, serotonin added to trigger calcium flux; stronger effect = higher value. For orientation: The purpose of a counterscreen is to sort out artefacts and off-target activity.
Test [14] relates to TRPC4 (mouse), co-expressed with 5HT1a in HEK293. The experiment in a line: enhancement of serotonin-evoked TRPC4 response – cell-based, second counter screen, HEK293 TRPC4/5HT1a, Fluo-4, counter-screen for TRPC4 potentiator project, confirmation (AID 434979;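 active = signal rise over 3 SD above mean of control wells given weak agonist, in both repeats and first screen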). To be noted: Fluo-4 calcium flux, at 10 µM, serotonin added at its EC20 dose; stronger effect = higher value.
Test [15] in a line: nonspecific calcium rise without TRPC4 – cell-based, HEK293 mu-opioid receptor line, counter-screen for TRPC4 activator project, confirmation (AID 449723;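 active = hit in primary screen, with calcium signal over 5 SD above buffer well mean in both duplicates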;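 also: counter screen cells carry the mu-opioid receptor alone and lack TRPC4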). To be noted: HEK293 mu-opioid cells, Fluo-4 calcium fluorescence, at 10 µM; stronger effect = higher value.
The nature of test [16]: nonspecific potentiation of DAMGO calcium response – cell-based, HEK293 mu-opioid receptor line, counter-screen for TRPC4 allosteric potentiator project, confirmation (AID 449724;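 active = calcium signal rise more than 3 SD above the low-dose agonist control mean, in both duplicate plates and the primary screen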;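 also: HEK293 cells carrying mu-opioid receptor only with no TRPC4 channel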). To be noted: HEK293 mu-opioid receptor cells, Fluo-4 calcium flux, at 10 µM, compound added before EC20 DAMGO stimulus; stronger effect = higher value.

Short transient receptor potential channel 4 (Mus musculus), sequence (Q9QUQ5 whole entry, looked up): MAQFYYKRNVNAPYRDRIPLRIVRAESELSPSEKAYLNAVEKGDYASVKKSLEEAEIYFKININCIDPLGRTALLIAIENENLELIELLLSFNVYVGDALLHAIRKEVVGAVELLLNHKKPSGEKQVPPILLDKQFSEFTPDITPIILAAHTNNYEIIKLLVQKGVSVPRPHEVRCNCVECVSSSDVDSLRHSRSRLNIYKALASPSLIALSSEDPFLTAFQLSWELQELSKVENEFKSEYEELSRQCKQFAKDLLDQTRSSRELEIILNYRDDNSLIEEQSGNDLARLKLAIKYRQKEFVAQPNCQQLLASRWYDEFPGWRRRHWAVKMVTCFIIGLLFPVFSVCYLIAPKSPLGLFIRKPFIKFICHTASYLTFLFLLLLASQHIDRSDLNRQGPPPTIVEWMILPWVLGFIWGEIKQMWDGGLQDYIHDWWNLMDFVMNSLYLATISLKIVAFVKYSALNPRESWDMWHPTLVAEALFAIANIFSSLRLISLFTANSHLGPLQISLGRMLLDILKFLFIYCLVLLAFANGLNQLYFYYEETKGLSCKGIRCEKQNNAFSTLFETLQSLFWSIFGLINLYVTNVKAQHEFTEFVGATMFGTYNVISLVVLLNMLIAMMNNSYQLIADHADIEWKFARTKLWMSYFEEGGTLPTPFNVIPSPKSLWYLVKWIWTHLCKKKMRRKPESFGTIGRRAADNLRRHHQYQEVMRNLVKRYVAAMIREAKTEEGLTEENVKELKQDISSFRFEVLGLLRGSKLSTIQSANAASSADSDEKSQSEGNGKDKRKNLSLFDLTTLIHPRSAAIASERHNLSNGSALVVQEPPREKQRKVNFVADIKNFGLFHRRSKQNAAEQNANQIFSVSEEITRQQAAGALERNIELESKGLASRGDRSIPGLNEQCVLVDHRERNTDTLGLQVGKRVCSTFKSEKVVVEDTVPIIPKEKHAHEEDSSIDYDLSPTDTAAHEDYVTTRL
Short transient receptor potential channel 6 (Mus musculus), sequence (Q61143 whole entry, looked up): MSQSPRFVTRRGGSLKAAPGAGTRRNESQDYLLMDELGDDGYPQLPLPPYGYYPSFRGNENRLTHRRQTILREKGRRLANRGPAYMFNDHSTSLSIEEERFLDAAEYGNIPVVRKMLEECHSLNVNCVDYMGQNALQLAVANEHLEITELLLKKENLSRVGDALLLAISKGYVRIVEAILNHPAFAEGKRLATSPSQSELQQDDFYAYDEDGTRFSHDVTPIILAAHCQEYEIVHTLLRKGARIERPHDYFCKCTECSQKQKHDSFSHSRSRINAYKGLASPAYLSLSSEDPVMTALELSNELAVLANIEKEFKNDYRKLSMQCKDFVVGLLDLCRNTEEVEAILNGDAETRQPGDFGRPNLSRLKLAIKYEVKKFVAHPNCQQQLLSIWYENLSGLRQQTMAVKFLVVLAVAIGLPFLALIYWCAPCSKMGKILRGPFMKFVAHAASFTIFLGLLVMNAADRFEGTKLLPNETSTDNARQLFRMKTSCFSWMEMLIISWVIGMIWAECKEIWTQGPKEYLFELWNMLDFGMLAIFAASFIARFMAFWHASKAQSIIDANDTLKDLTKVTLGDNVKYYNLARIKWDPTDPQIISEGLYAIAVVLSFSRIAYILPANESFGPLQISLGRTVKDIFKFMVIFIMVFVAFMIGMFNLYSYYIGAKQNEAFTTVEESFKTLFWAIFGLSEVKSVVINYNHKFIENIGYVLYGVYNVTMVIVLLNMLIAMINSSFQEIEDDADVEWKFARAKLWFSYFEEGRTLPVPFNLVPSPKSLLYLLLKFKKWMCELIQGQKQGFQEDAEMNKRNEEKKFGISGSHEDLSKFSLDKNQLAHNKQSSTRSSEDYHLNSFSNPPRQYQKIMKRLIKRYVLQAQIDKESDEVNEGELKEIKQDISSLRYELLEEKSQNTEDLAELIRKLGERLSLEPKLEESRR

With `Cn1c(-c2ccccc2)cnc1NCc1ccccc1`, the result in test [1], in test [2], in test [3], in [4], in test [7] and in [8] was inactive. Besides, the outcome in test [9], in test [10], in test [11], in test [12], in [14] and in test [15] was inactive. For the same compound, the outcome in test [16] was inactive. Besides, the inhibition – broadly, the change of the read-out against control, counted positive when it falls – in [5] was 86% (active); in test [6], 44% (active); in test [13], 38.6% (active).

Turning to `Cc1ccc(OCC(COCc2ccccc2)NC(C)C)cc1` (stereo not given), the result in test [1], in [2], in [3], in [4], in test [6] and in [7] was inactive. The outcome in test [8], in test [10], in test [11], in test [12], in test [14] and in test [15] was inactive. Also, in test [16], the result was inactive. For the same compound, the inhibition is 85% (active) in test [5], 5% (active) in test [9] and 42.1% (active) in test [13].

As for `Cc1ccc(NC(=O)c2cc(N3C(=O)C=CC3=O)ccc2N2CCOCC2)cc1`, the outcome in test [1], in test [2], in test [3], in test [4], in test [7] and in [8] was inactive. Moreover, the result in test [9], in test [10], in test [11], in [12], in test [14] and in test [15] was inactive. Besides, in test [16], the result was inactive. The figures for the inhibition in test [5], in test [6] and in test [13] were 91% (active), 38% (active) and 34.6% (active), respectively.

With `CC(C)NC(=S)N1CCN(C/C=C/c2ccccc2)CC1`, the result in test [1], in test [2], in [3], in test [4], in [6] and in [7] was inactive. Besides, the result in test [8], in [9], in test [10], in test [11], in test [12] and in [13] was inactive. Besides, the result in test [14], in test [15] and in [16] was inactive. Moreover, the inhibition in test [5] was 71% (active).

Regarding `Cc1cc(-c2cn3ccccc3n2)c(C)n1-c1ccccc1`, the outcome in test [1], in test [2], in test [3], in test [4], in test [7] and in test [8] was inactive. The compound was classed as inactive in [9], in [10], in [11], in test [12], in test [13] and in [14]. In addition, the outcome in [15] and in test [16] was inactive. Further, the values for the inhibition in [5] and in test [6] were 101% (active) and 40% (active), respectively.

On to `Cc1oc(-c2ccc(Cl)cc2)nc1CN1CCC(C(=O)NCc2cccs2)CC1`, for which the result in test [1], in [2], in [3], in test [4], in test [6] and in test [7] was inactive. Moreover, the outcome in test [8], in [9], in test [10], in test [11], in test [12] and in test [14] was inactive. Also, the outcome in [15] and in [16] was inactive. The inhibition was 79% (active) in test [5] and 26.7% (active) in test [13].

For `COc1ccc(/C=C2\SC(=S)N(C(Cc3ccccc3)C(=O)O)C2=O)cc1` (stereo not given), the outcome in test [1], in [2], in test [3], in test [4], in [6] and in test [7] was inactive. Moreover, the result in test [8], in [9], in test [10], in test [11], in [12] and in test [14] was inactive. Moreover, the outcome in test [15] and in test [16] was inactive. In addition, the inhibition in [5] is 88% (active); in test [13], 32.2% (active).

With `CC(=O)N1CCN(c2ccccc2NC(=O)c2cccs2)CC1`, the outcome in test [1], in test [2], in test [3], in test [4], in test [7] and in test [8] was inactive. Moreover, the result in [9], in [10], in test [11], in test [12], in test [13] and in test [14] was inactive. Also, the outcome in [15] and in [16] was inactive. Moreover, the inhibition is 76% (active) in test [5] and 43% (active) in test [6].

Take `Cc1ccc(-c2c[n+](Cc3cccc(Cl)c3)c3n2CCC3)cc1`: the outcome in [1], in test [2], in test [3], in test [4], in [7] and in test [8] was inactive. Besides, the compound was called inactive in [9], in test [10], in test [11], in test [12], in [14] and in test [15]. The result in test [16] was inactive. The inhibition was 93% (active) in test [5], 76% (active) in test [6] and 14.8% (active) in test [13].

As to `CCC(C)NCCOCCOc1ccccc1-c1ccccc1` (stereo not given), the outcome in [1], in test [2], in test [3], in test [4], in [6] and in test [7] was inactive. The result in test [8], in [9], in test [10], in test [11], in [12] and in test [14] was inactive. Besides, the outcome in test [15] and in [16] was inactive. Further, the inhibition in test [5] was 77% (active); in test [13], 36.9% (active).

Turning to `COc1ccc(Nc2c3c(nc4ccccc24)CCC3)cc1`, the result in [1], in test [2], in test [3], in test [4], in test [6] and in [7] was inactive. Further, the result in test [8], in [9], in test [10], in [11], in test [12] and in test [14] was inactive. The outcome in [15] and in test [16] was inactive. Besides, the inhibition in test [5] was 98% (active); in test [13], 22.1% (active).

As for `CN1CCCCc2c1nc1ccccc1c2N` (tested in a mixture with another compound), the result in [1], in test [2], in test [3], in [4], in test [7] and in test [8] was inactive. Also, the result in test [10], in [11], in [12], in test [14], in test [15] and in test [16] was inactive. Also, the inhibition in test [5] is 95% (active); in [6], 83% (active); in test [9], 27% (active); in test [13], 12.4% (active).

On to `COc1ccccc1CC(Cc1nc2ccccc2[nH]1)c1nc2ccccc2[nH]1` (stereo not given), for which the result in test [1], in test [2], in test [3], in [4], in test [7] and in [8] was inactive. Moreover, the result in [9], in test [10], in [11], in test [12], in test [13] and in test [14] was inactive. Besides, the outcome in [15] and in test [16] was inactive. Besides, the inhibition was 83% (active) in [5] and 52% (active) in test [6].

Turning to `O=C(CSc1nnc(-c2ccc(Cl)cc2Cl)n1C1CCCCC1)N1CCCC1`, the outcome in [1], in [2], in [3], in [4], in test [5] and in test [7] was inactive. Besides, the result in test [8], in test [9], in test [10], in test [11], in test [12] and in test [13] was inactive. Besides, the outcome in [14], in [15] and in test [16] was inactive. Besides, the inhibition in test [6] was 48% (active).

Consider `Fc1ccc(CN2CCC(Cc3ccccc3)CC2)cc1F`, for which the result in test [1], in test [2], in [3], in test [4], in test [6] and in test [7] was inactive. Also, the result in test [8], in test [9], in [10], in test [11], in test [12] and in test [14] was inactive. Also, the result in [15] and in [16] was inactive. Also, the inhibition in test [5] was 89% (active); in test [13], 25.9% (active).
